Drawing on PubChem BioAssay (NCI), this text covers growth for 15 compounds.

About 83,000 compounds went through this panel and 20% of them were active in at least one assay; those are over-represented in the sample as a whole.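 Compound tested at a single concentration for 48 hours in 96-well plates; a percent growth value below 10 was scored as active.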 A number with no mark means an inactive call. The source made the active and inactive calls.

This test deals with UACC-257 melanoma. Briefly: NCI-60 one-dose screen, 48 h (100 = growth as untreated, 0 = no growth, -100 = all killed). Particulars: 10 µM unless noted.
Consider `O=C(Nc1ccc(Oc2ccc(Nc3nc4ccccc4s3)cc2)cc1)Nc1ccc(Cl)c(C(F)(F)F)c1`, for which the growth was -11.6% (active).

Consider `C[C@]12CCc3nc(Nc4ccc(O)cc4)sc3C1=CC[C@@H]1[C@@H]2CC[C@]2(C)/C(=N/NC(N)=S)CC[C@@H]12`, for which the growth is -9.35% (active).

For the compound `Cc1cc(N=Nc2ccc(-c3ccc(N=Nc4ccc(O)c(C(=O)O)c4)cc3)cc2)c(N)c(N=Nc2ccc(C(=O)O)cc2)c1N`, the growth is 110%.

For `c1ccc2c(c1)cnc1ccccc12`, the growth is 103%.

`Cc1cc(C)c2c(n1)sc1c(Nc3ccc(OCc4ccccc4)cc3)ncnc12`: the growth was 106%.

For the compound `COc1ccc2[nH]c(C(=O)OCc3ccc4cccc(O)c4n3)cc2c1`, the growth is -70.7% (active).

For `Cc1ccc2oc(=O)cc(-c3nc4ccc([N+](=O)[O-])cc4[nH]3)c2c1`, the growth was 62.2%.

Take `Cc1nc2ccc(Nc3nc(Cl)nc(N4CCOCC4)n3)cc2n1Cc1ccccc1`: the growth is 104%.

For the compound `CC(=O)c1c(O)c(C)c(O)c2c1OC1=CC(=O)/C(=C(/C)N)C(=O)C12C` (stereo not given), the growth is 100%.

In the case of `O=C(CI)NCCNc1cccc2c(S(=O)(=O)O)cccc12`, the growth was 108%.

For `O=c1[nH]cnc2nc[nH]c12`, the growth was 117%.

As for `CCN(CC)C(Cl)=Nc1ccc(Cl)cc1`, the growth is 98.8%.

In the case of `c1ccc2c(Cc3csc4ccccc34)csc2c1`, the growth is 93.5%.

With `COS(=O)(=O)CCN(CCOS(C)(=O)=O)S(C)(=O)=O`, the growth was 82.6%.

With `COc1cc(C2CC(c3cccc(Nc4ccnc5cc(Cl)ccc45)c3)=NN2c2ccccc2)cc(OC)c1OC` (stereo not given), the growth is 80.1%.
